USP17 inh – human USP17-like deubiquitinase inhibition; A8MUK1; hit rate 6.5% among 47,000; purified USP17, Ub-rhodamine cleavage fluorescence, 3 h; inhibition, % at 50 µM
USP7 inh – human USP7 deubiquitinase inhibition; Q93009; purified USP7, Ub-rhodamine cleavage fluorescence; inhibition, % at 20 µM; hit rate 0.3% among 47,000; AID 1645854
UCHL1 inh – blocks human UCHL1 ubiquitin-rhodamine cleavage | P09936 | purified UCHL1, Ub-rhodamine cleavage fluorescence | inhibition, % at 20 µM | hit rate 0.2% among 47,000
USP10 block – human USP10 deubiquitinase inhibition. Q14694. purified USP10, Ub-rhodamine fluorescence, 60 min. inhibition, % at 20 µM. hit rate 1.1% among 47,000
Target sequence (Q14694 whole entry, looked up): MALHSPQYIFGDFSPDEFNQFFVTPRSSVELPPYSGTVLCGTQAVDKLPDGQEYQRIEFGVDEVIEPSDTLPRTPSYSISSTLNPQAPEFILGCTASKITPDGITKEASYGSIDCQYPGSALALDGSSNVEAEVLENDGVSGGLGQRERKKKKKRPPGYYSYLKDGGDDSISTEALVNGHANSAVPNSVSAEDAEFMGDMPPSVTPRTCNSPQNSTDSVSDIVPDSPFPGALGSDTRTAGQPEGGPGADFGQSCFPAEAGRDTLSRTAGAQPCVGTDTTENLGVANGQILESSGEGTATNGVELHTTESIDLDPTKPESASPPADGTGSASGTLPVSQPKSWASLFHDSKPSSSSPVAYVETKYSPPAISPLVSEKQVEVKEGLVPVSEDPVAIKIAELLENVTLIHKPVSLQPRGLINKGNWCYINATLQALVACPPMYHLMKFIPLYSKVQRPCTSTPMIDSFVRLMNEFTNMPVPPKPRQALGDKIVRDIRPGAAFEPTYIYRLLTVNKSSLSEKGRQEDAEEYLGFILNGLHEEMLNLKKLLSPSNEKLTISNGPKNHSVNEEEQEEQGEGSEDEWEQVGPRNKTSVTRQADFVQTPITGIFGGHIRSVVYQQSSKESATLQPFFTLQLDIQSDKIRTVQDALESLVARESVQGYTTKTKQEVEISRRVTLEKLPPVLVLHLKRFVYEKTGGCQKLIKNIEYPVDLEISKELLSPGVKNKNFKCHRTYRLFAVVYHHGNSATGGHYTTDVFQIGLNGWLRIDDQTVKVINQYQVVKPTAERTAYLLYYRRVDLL
OTUD3 block – human OTUD3 deubiquitinase inhibition. Q5T2D3. purified OTUD3, Ub-rhodamine fluorescence, 2 h. inhibition, % at 25 µM. hit rate 0.7% among 47,000. AID 1645858
USP8 inh – human USP8 deubiquitinase inhibition; inhibition, % at 20 µM; purified USP8, Ub-rhodamine cleavage fluorescence, 30 min; P40818; hit rate 4.2% among 47,000
Starred values were filed as active, the others as inactive. In the library only some 9.2% were active in any assay of this set; here they are far more common. Rule as the data show it: active = inhibition above about 30%; inactive = the rest.

SMILES	USP17 inh	USP7 inh	UCHL1 inh	USP10 block	OTUD3 block	USP8 inh
Cn1ncc(-c2nc(-c3ccc(Cl)cc3)cs2)c1NC(=O)NC(=O)c1c(F)cccc1F	52.9*	1.1	1.3	7.1	-4.1	5.3
Cn1c(COc2ccccc2)nnc1SCc1cc(=O)c2cc(Cl)ccc2[nH]1	7.6	-3.8	-2.0	9.6	-4.6	33.4*
Cn1c(=O)c2c(nc(SCc3ccccn3)n2Cc2ccccc2F)n(C)c1=O	9.5	6.0	0.0	1.3	5.3	9.7
CCCn1c(=O)c2nscc2n(CC(=O)NCc2ccccc2)c1=O	-9.8	-2.1	-3.5	-6.7	-9.8	-8.0
COc1ccc(N2C(=O)c3ccccc3C2C(=O)NCc2ccccc2OC)cc1 (configuration not stated)	18.0	-64.9	2.7	5.0	10.6	-1.3
O=C(CSc1n[nH]c2nc3ccccc3n12)Nc1ccc2c(c1)OCO2	-28.0	3.9	3.0	10.4	1.2	30.3*
CC(=O)c1ccc(NC(=O)c2nnn(-c3ccccc3)c2C(C)C)cc1	4.1	-2.9	-1.5	9.4	-11.6	-0.9
CCn1nccc1C1CCCN1C(=O)Nc1cccc(Cl)c1 (configuration not stated)	-2.3	0.4	-2.0	1.8	-4.5	-0.4
Cc1ccc(NC(=O)Nc2ccc(C)n(CC(=O)Nc3ccccc3)c2=O)cc1	89.2*	20.5	2.2	39.1*	4.0	44.9*
COC(=O)c1ccc2c(=O)n(CCCCCC(=O)N3CCN(c4ccccc4OC)CC3)c(=O)[nH]c2c1	-6.6	-2.6	-0.1	-3.6	-10.4	0.1
Cc1ccc(NC(=O)c2ccn(COc3ccccc3Cl)n2)nc1	33.0*	6.6	-0.1	4.3	7.1	21.3
CCc1ccc(C(CC(=O)Nc2ccc3c(c2)OCO3)NC(=O)C(F)(F)F)cc1 (configuration not stated)	18.9	11.0	0.3	6.1	17.7	36.6*
COc1ccc(-c2nc(C)c(C(=O)NCCc3ccc(S(N)(=O)=O)cc3)s2)cc1	2.6	-0.5	-1.2	30.3*	2.4	37.3*
Cc1ccc(CN2CCCn3nc(C(=O)NCc4ccc(F)cc4)cc3C2=O)cc1	37.8*	1.3	1.3	1.6	7.7	-2.6
CCCn1c(C2CC(=O)N(c3cccc(C)c3)C2)nc2ccccc21 (configuration not stated)	5.5	0.3	3.6	1.1	7.9	11.1
CN1CC(=O)N(c2cccnc2)CC12CCN(C(=O)N1CCCC1)C2 (configuration not stated)	-2.3	1.4	0.6	-3.3	11.7	2.4
CC(C)CC(NC(=O)c1ccc(Cl)cc1Cl)c1nc2ccccc2[nH]1 (configuration not stated)	69.1*	-0.8	14.0	12.7	-2.5	88.6*
FC(F)(F)c1cccc(Nc2nnc(-c3cccnc3)s2)c1	50.2*	1.1	-2.1	0.5	2.1	-20.6
COc1ccc(S(=O)(=O)N2CCN(C(=O)c3cnc4ccccc4n3)CC2)cc1OC	23.7	-13.0	-1.6	-1.6	-42.3	61.3*
Fc1cccc(CNc2cc(-n3ccnc3)ncn2)c1	3.9	0.8	1.2	1.0	4.6	16.5
Cc1ccc(-n2c(=O)c3ccccc3n(Cc3c(F)cccc3Cl)c2=O)cc1	61.8*	2.8	-0.5	3.3	3.3	13.2
Cc1cc(F)ccc1NS(=O)(=O)c1c[nH]c2ccc([N+](=O)[O-])cc12	45.7*	0.3	-0.3	6.3	-3.3	-26.5
COc1cccc(CNc2nccn(-c3ccc(Br)c(C)c3)c2=O)c1	-10.1	-50.8	-2.4	-6.1	1.7	0.2
O=C1NC(=N/N=C/c2ccccc2)SC1Cc1cc(C(F)(F)F)ccc1Cl (configuration not stated)	35.8*	13.3	1.4	46.6*	29.1	-45.0
O=C(CSc1ccc2nnc(-c3ccncc3)n2n1)Nc1cccc(C(F)(F)F)c1	47.3*	-15.0	-9.4	-3.4	-4.1	89.6*
COc1ccc(OCCn2c(C3CC(=O)N(c4cccc(C)c4)C3)nc3ccccc32)cc1 (configuration not stated)	76.1*	7.3	3.3	17.4	6.5	11.0
COCCCNC(=O)Cn1c(=O)n(Cc2ccc(C(=O)NCc3ccccc3OC)cc2)c(=O)c2ccccc21	12.6	5.3	1.0	1.8	24.2	14.0
COc1cccc(CNC(=O)c2sc(-c3ccc(OC)c(OC)c3)nc2C)c1	44.9*	5.7	5.8	-2.5	16.3	12.1
Cc1nn(-c2ccccc2)c(C)c1S(=O)(=O)N(C)Cc1ccccc1	28.7	4.7	2.4	4.3	0.7	1.1
